The results in this text go back to PubChem BioAssay (NCATS).

For assay [1], the target named is Cytochrome P450 3A7 (Homo sapiens) (UniProt P24462). In words: Cytochrome P450 family 3 subfamily A member 7 (CYP3A7) small molecule antagonists: luciferase biochemical qHTS assay (AID 1963596). Further: nearly all actives have a fitted effect of over 40% in size. Further: potency means the concentration at half of the fitted maximal effect. The method, boiled down:
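Enzyme-substrate mix + cpd (DMSO), 10 min RT; + NADPH regen system, 1 h RT; + luciferin detection reagent, 20 min RT; luminescence read. Proluciferin substrate, P450-Glo format, 1536-well qHTS.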
In general terms: Quantitative high-throughput screening tests each substance at several concentrations.

Assay [2] is described as follows: Viability qHTS for spleen associated tyrosine kinase inhibitor (SYKi) naive MV4-11 cells (AID 1963823). Further: nearly all actives have a fitted effect of over 40% in size. The method, boiled down: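 Seeding of 500 SYKi-naive MV4-11 cells per well onto pre-dispensed compounds preceded a 72 hr incubation at 37 C. Luminescent CellTiter-Glo signal, read after 10 min at room temperature, reflected viable cells.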
Assay [3] is described as follows: Viability qHTS for spleen associated tyrosine kinase inhibitor (SYKi) drug resistant MV4-11 cells (AID 1963824). Further: nearly all actives have a fitted effect of over 35% in size. Summed up:
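SYK inhibitor-resistant MV4-11 AML cells, 500 per well, added to predispensed compounds and incubated 72 hr at 37 C, 5% CO2. Viability measured by CellTiter-Glo luminescence after 10 min at room temperature.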

The nature of assay [4]: Quantitative highthroughput screen to assess conditional lethalithy of NOMO1 cells grown in Human Plasma-Like Medium with dialyzed fetal bovine serum (HPLM+ds) (AID 1963878). Further: nearly all actives have a fitted effect of over 35% in size. Further: potency means the concentration at half of the fitted maximal effect.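 On Viability: 100% = DMSO wells and 0% = empty wells on each plate.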 Summed up:
(§1)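 Each medium arm—HPLM with 10% dialyzed FBS, or RPMI1640 with 5 mM glucose and 10% untreated or dialyzed FBS—was screened against an 11-point, 3-fold compound titration for 48 h at 37 °C, with CellTiter-Glo luminescence as endpoint.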

Assay [5] is described as follows: Quantitative highthroughput screen to assess conditional lethalithy of SEM cells grown in RPMI1640 with unreated serum (RPMI+s) (AID 1963883).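 Further: 100% = DMSO wells and 0% = empty wells without cells; nearly all actives have a fitted effect of over 35% in size.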 Summed up: as §1
Assay [6] is described as follows: Quantitative highthroughput screen to assess conditional lethalithy of SEM cells grown in RPMI1640 with dialyzed fetal bovine serum (RPMI+ds) (AID 1963884).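 Further: series mostly up to about 46 µM; 100% = DMSO control wells and 0% = empty wells without cells; nearly all actives have a fitted effect of over 35% in size.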 The method, boiled down: as §1
The nature of assay [7]: Cellular viability qHTS for adrenocortical cancer (ACC) cell line SW-13 (AID 1963989).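 Further: cells grown in serum-free medium with ITS supplement; on the % scale 0 is the no-effect control and ±100 the full control effect; nearly all actives have a fitted effect of over 65% in size.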 Particulars: SW-13 ACC cells viability, CellTiter-Glo, 48 h; activity (max response): stronger effect = lower value. The method, boiled down: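 Viability was read as CellTiter-Glo luminescence after 48 h compound treatment (up to 46 uM final) of SW-13 cells grown serum-free; titration curves were fit with a four-parameter logistic model to give IC50 and efficacy.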

A short description of assay [8]: Cellular viability qHTS for adrenocortical cancer (ACC) cell line NCI-H295R (AID 1963990).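 Further: 0% = DMSO only wells and -100% = full killing with cytotoxic reference compound; nearly all actives have a fitted effect of over 60% in size.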 Summed up:
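CellTiter-Glo ATP luminescence, read 48 h after compound addition, measured viability of NCI-H295R adrenocortical cells grown serum-free with ITS. Final concentrations spanned up to 46 uM. Data normalized to DMSO and doxorubicin, fitted for IC50 and maximal response.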

The nature of assay [9]: Quantitative highthroughput screen to assess conditional lethalithy of NOMO1 cells grown in RPMI1640 with dialyzed fetal bovine serum (RPMI+ds) (AID 1963877).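 Further: series mostly up to about 46 µM; 100% = DMSO control wells and 0% = empty wells; nearly all actives have a fitted effect of over 30% in size.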 Summed up: as §1
Assay [10] can be described thus: Quantitative highthroughput screen to assess conditional lethalithy of P12 Ichikawa cells grown in Human Plasma-Like Medium with dialyzed fetal bovine serum (HPLM+ds) (AID 1963879). The following applies: Potency: viability. The method, boiled down: as §1
Assay [11] is described as follows: Quantitative highthroughput screen to assess conditional lethalithy of P12 Ichikawa cells grown in RPMI1640 with dialyzed fetal bovine serum (RPMI+ds) (AID 1963880). The following applies: Potency: P12-Ichikawa viability. The method, boiled down:
as §1

The nature of assay [12]: Quantitative highthroughput screen to assess conditional lethalithy of SEM cells grown in Human Plasma-Like Medium with dialyzed fetal bovine serum (HPLM+ds) (AID 1963882). The method, boiled down: as §1
Assay [13] in a line: Quantitative highthroughput screen to assess conditional lethalithy of P12 Ichikawa cells grown in RPMI1640 with untreated serum (RPMI+s) (AID 1963881). Particulars: Potency: viability. Summed up:
as §1

Structures are written as SMILES. Values joined by “and” are separate entries in the source; they are usually repeats but may differ in a detail not shown here. Equal values may be shown once. Inconclusive results are not listed. A number with no mark means an inactive call. Active and inactive are the calls of the source. The call rests on the fitted dose curve; in most records, active means well fitted curve in the direction sought with a large enough effect; inconclusive means small, poorly fitted or top-dose-only effect, or another doubt; inactive means no such curve, though single readings can be large; an effect the other way counts as inactive or inconclusive.

Sequence of Cytochrome P450 3A7 (Homo sapiens) (P24462 whole entry, looked up): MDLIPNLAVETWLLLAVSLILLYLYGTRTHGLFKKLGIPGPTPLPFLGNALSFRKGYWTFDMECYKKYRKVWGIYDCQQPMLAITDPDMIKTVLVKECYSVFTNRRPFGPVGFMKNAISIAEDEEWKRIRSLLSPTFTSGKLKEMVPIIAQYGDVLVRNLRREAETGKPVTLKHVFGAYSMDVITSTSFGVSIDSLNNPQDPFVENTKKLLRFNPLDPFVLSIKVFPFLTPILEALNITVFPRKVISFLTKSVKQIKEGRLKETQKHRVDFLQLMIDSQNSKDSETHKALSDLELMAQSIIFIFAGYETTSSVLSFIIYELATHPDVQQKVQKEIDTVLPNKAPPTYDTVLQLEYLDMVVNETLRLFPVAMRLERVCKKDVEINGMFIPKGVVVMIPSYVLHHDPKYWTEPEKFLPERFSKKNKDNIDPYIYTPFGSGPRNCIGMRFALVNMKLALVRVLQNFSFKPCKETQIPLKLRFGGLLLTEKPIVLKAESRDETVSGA

`CN(C)CCc1ccc(O)cc1`: the Potency entry in assay [1], in assay [2], in assay [3], in assay [4], in assay [5] and in assay [6] was “inactive” each time. Further, in assay [8], the Potency entry is “inactive”. Besides, in assay [7], the activity (max response) was -2.47%.
Regarding `CCCC(C)(COC(N)=O)COC(=O)NC(C)C` (centres undefined), the Potency result in assay [1], in assay [2], in assay [3], in assay [9], in assay [4] and in assay [10] was “inactive” in each case. Moreover, the Potency entry in assay [11], in assay [12] and in assay [8] was “inactive” throughout. The activity (max response) in assay [7] was 8.8%.
For the molecule `CC(C)(C)NCC(O)c1cc(Cl)c(N)c(C(F)(F)F)c1` (centres undefined), the Potency entry in assay [1], in assay [2] and in [3] was “inactive” throughout. Also, in assay [7], the activity (max response) was 9.74%.
For `CCOC(=O)NC(C)(C)Cc1ccc(Cl)cc1`, the Potency result in [1], in assay [2] and in [3] was “inactive” in each case. In addition, the activity (max response) in assay [7] was -3.94%.
On to `CC(C)(C)NC[C@H](O)c1ccc(O)cc1Cl`, for which the Potency entry in assay [1], in assay [2], in assay [3] and in assay [8] was “inactive” throughout. In [7], the activity (max response) is 9.97%.
For `CN1[C@@H]2CC[C@H]1CC(OC(=O)c1cc(Cl)cc(Cl)c1)C2` (some centres undefined), the Potency result in [1], in [2] and in [3] was “inactive” throughout. For the same molecule, in [7], the activity (max response) was -16.8%.
In the case of `COP(=S)(OC)Oc1cc(Cl)c(Cl)cc1Cl`, the Potency in [1] was 13.8 µM (active). Further, the Potency result in assay [2], in assay [3] and in assay [8] was “inactive” throughout. Besides, the activity (max response) in [7] is 7.21%.
For `CCC1(CC)C(=O)C=CNC1=O`, the Potency entry in assay [1], in assay [2], in assay [3] and in assay [8] was “inactive” throughout. Also, in assay [7], the activity (max response) was 0.834%.
Turning to `CC(O)CN1CCN(CC(=O)[O-])CCN(CC(=O)[O-])CCN(CC(=O)[O-])CC1.[Gd+3]` (centres undefined), the Potency result in assay [1], in assay [2], in assay [3] and in [8] was “inactive” each time. Moreover, in assay [7], the activity (max response) was 0.662%.
As to `CC[N+]1(CC)CCC(OC(=O)C(O)(c2ccccc2)c2ccccc2)C1` (centres undefined), the Potency result in assay [1], in assay [2], in [3] and in assay [8] was “inactive” in each case. Further, the activity (max response) in [7] is 5.92%.
Take `CCN(CC)CCOC(=O)C(O)(c1ccccc1)c1ccccc1`: the Potency result in [1], in assay [2], in assay [3] and in [8] was “inactive” in each case. Moreover, the activity (max response) in assay [7] is 1.88%.
For `O=C1CC[C@@]2(O)[C@H]3Cc4ccc(O)c5c4[C@@]2(CCN3CC2CC2)[C@H]1O5`, the Potency entry in assay [1], in assay [2], in assay [3], in [10], in [11] and in [13] was “inactive” each time. For the same molecule, the Potency result in [8] is “inactive”. The Potency in assay [4] was 9.35 µM (active). Further, the activity (max response) in assay [7] was 9.15% and -5.08%.
`Oc1ccc(Cl)cc1`: the Potency entry in assay [1], in assay [2], in assay [3] and in [8] was “inactive” in each case. Moreover, in assay [7], the activity (max response) was 10.2%.
